# Article PMC11006913
# Assays:
# Assay in all cases: PBM; 200 nM protein, PBS
# Details in all cases: dsDNA, one strand shown
# HOXB4 [1] = target: HOXB4 (Homo sapiens, UniProt P17483 148-234)
# HOXC10 [2] = target: HOXC10 (Homo sapiens, UniProt Q9NYD6 254-340)
# HOXB4 [3] = target: HOXB4 (Homo sapiens, UniProt P17483 148-234, V174I)
# HOXC10 [4] = target: HOXC10 (Homo sapiens, UniProt Q9NYD6 254-340, K271E)
# VAX1 [5] = target: VAX1 (Homo sapiens, UniProt Q5SQQ9 86-172)
# VAX1 [6] = target: VAX1 (Homo sapiens, UniProt Q5SQQ9 86-172, T142I)
# Chain of VAX1 (Homo sapiens, UniProt Q5SQQ9 86-172, T142I) (Q5SQQ9 86-172 T142I): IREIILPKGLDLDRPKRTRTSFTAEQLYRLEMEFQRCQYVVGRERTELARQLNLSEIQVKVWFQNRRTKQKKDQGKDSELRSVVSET
# VAX1 [7] = target: VAX1 (Homo sapiens, UniProt Q5SQQ9 86-172, K157R)
# Chain of VAX1 (Homo sapiens, UniProt Q5SQQ9 86-172, K157R) (Q5SQQ9 86-172 K157R): as the sequence (Q5SQQ9 86-172 T142I) above, with I57T, K72R counted along it
# PRRX1 [8] = target: PRRX1 (Homo sapiens, UniProt P54821 80-166, F113S)
# Chain of PRRX1 (Homo sapiens, UniProt P54821 80-166, F113S) (P54821 80-166 F113S): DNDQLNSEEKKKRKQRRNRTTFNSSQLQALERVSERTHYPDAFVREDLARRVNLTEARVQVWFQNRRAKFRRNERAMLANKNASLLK
# HOXA2 [9] = target: HOXA2 (Homo sapiens, UniProt O43364 129-215, R185T)
# Chain of HOXA2 (Homo sapiens, UniProt O43364 129-215, R185T) (O43364 129-215 R185T): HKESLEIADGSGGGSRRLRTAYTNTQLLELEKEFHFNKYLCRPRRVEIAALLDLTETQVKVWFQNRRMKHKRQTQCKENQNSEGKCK
# HOXA2 [10] = target: HOXA2 (Homo sapiens, UniProt O43364 129-215, R185K)
# Chain of HOXA2 (Homo sapiens, UniProt O43364 129-215, R185K) (O43364 129-215 R185K): as the sequence (O43364 129-215 R185T) above, with T57K counted along it
# HOXA2 [11] = target: HOXA2 (Homo sapiens, UniProt O43364 129-215, Y150S)
# Chain of HOXA2 (Homo sapiens, UniProt O43364 129-215, Y150S) (O43364 129-215 Y150S): as the sequence (O43364 129-215 R185T) above, with Y22S, T57R counted along it
# PRRX1 [12] = target: PRRX1 (Homo sapiens, UniProt P54821 80-166)
# Chain of PRRX1 (Homo sapiens, UniProt P54821 80-166) (P54821 80-166): as the sequence (P54821 80-166 F113S) above, with S34F counted along it
# HOXA2 [13] = target: HOXA2 (Homo sapiens, UniProt O43364 129-215)
# Chain of HOXA2 (Homo sapiens, UniProt O43364 129-215) (O43364 129-215): as the sequence (O43364 129-215 R185T) above, with T57R counted along it
# NKX2-6 = target: T1, NKX2-6 (Homo sapiens, UniProt A6NCS4 118-204, R150C)
# T1 sequence: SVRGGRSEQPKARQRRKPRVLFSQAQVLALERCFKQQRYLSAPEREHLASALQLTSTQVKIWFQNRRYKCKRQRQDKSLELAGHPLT
# MSX2 [14] = target: MSX2 (Homo sapiens, UniProt P35548 130-214, R199I)
# Chain of MSX2 (Homo sapiens, UniProt P35548 130-214, R199I) (P35548 130-214 R199I): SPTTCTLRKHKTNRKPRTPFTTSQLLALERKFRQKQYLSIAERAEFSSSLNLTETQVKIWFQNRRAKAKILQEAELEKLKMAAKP
# ALX3 [15] = target: ALX3 (Homo sapiens, UniProt O95076 139-225, N203Q)
# Chain of ALX3 (Homo sapiens, UniProt O95076 139-225, N203Q) (O95076 139-225 N203Q): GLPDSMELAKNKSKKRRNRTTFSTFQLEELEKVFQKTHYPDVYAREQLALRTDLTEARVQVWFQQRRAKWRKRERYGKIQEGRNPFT
# MSX2 [16] = target: MSX2 (Homo sapiens, UniProt P35548 130-214)
# Chain of MSX2 (Homo sapiens, UniProt P35548 130-214) (P35548 130-214): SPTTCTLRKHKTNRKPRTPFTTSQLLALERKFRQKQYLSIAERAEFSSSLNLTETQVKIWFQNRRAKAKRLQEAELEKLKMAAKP
# ALX3 [17] = target: ALX3 (Homo sapiens, UniProt O95076 139-225)
# Chain of ALX3 (Homo sapiens, UniProt O95076 139-225) (O95076 139-225): as the sequence (O95076 139-225 N203Q) above, with Q65N counted along it
# ALX3 [18] = target: ALX3 (Homo sapiens, UniProt O95076 139-225, L168Q)
# Chain of ALX3 (Homo sapiens, UniProt O95076 139-225, L168Q) (O95076 139-225 L168Q): as the sequence (O95076 139-225 N203Q) above, with L30Q, Q65N counted along it
# ALX3 [19] = target: ALX3 (Homo sapiens, UniProt O95076 139-225, L168V)
# Chain of ALX3 (Homo sapiens, UniProt O95076 139-225, L168V) (O95076 139-225 L168V): as the sequence (O95076 139-225 N203Q) above, with L30V, Q65N counted along it
# MSX2 [20] = target: MSX2 (Homo sapiens, UniProt P35548 130-214, F161Y)
# Chain of MSX2 (Homo sapiens, UniProt P35548 130-214, F161Y) (P35548 130-214 F161Y): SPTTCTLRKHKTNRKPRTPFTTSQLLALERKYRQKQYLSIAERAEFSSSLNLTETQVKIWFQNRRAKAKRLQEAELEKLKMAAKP
# ALX3 [21] = target: ALX3 (Homo sapiens, UniProt O95076 139-225, N203S)
# Chain of ALX3 (Homo sapiens, UniProt O95076 139-225, N203S) (O95076 139-225 N203S): as the sequence (O95076 139-225 N203Q) above, with Q65S counted along it
# ALX4 [22] = target: ALX4 (Homo sapiens, UniProt Q9H161 200-286)
# Chain of ALX4 (Homo sapiens, UniProt Q9H161 200-286) (Q9H161 200-286): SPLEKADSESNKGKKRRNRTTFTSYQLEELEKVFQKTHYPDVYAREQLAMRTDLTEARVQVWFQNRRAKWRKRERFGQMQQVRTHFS
# ALX4 [23] = target: ALX4 (Homo sapiens, UniProt Q9H161 200-286, Q225E)
# Chain of ALX4 (Homo sapiens, UniProt Q9H161 200-286, Q225E) (Q9H161 200-286 Q225E): as the sequence (Q9H161 200-286) above, with Q26E counted along it
# PROP1 [24] = target: PROP1 (Homo sapiens, UniProt O75360 56-141)
# Chain of PROP1 (Homo sapiens, UniProt O75360 56-141) (O75360 56-141): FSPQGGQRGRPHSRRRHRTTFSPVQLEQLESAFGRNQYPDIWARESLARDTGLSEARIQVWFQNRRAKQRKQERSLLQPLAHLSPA
# PROP1 [25] = target: PROP1 (Homo sapiens, UniProt O75360 56-141, R99H)
# Chain of PROP1 (Homo sapiens, UniProt O75360 56-141, R99H) (O75360 56-141 R99H): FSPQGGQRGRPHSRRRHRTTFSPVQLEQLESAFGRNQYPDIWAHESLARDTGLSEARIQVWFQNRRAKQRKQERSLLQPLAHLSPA
# PROP1 [26] = target: PROP1 (Homo sapiens, UniProt O75360 56-141, F88S)
# Chain of PROP1 (Homo sapiens, UniProt O75360 56-141, F88S) (O75360 56-141 F88S): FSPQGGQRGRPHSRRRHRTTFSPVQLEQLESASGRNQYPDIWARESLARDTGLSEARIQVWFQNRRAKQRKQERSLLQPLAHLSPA
# Chain of HOXB4 (Homo sapiens, UniProt P17483 148-234) (P17483 148-234): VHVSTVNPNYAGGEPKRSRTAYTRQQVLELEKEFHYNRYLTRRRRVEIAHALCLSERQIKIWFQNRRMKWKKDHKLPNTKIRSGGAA
# Chain of HOXB4 (Homo sapiens, UniProt P17483 148-234, V174I) (P17483 148-234 V174I): as the sequence (P17483 148-234) above, with V27I counted along it
# Chain of HOXC10 (Homo sapiens, UniProt Q9NYD6 254-340) (Q9NYD6 254-340): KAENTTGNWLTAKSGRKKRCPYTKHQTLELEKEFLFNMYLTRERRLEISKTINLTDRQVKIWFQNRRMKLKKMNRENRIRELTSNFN
# Chain of HOXC10 (Homo sapiens, UniProt Q9NYD6 254-340, K271E) (Q9NYD6 254-340 K271E): as the sequence (Q9NYD6 254-340) above, with K18E counted along it
# Chain of VAX1 (Homo sapiens, UniProt Q5SQQ9 86-172) (Q5SQQ9 86-172): as the sequence (Q5SQQ9 86-172 T142I) above, with I57T counted along it
sequence,measurement,setting,value
GCAGGGCC,binding signal,HOXB4 [1],"7.4 upbm affinity estimate (log intensity, higher = more binding, comparable within an allelic series)"
same,binding signal,HOXC10 [2],"10 upbm affinity estimate (log intensity, higher = more binding, comparable within an allelic series)"
same,binding signal,HOXB4 [3],"7.46 upbm affinity estimate (log intensity, higher = more binding, comparable within an allelic series)"
same,binding signal,HOXC10 [4],"10 upbm affinity estimate (log intensity, higher = more binding, comparable within an allelic series)"
same,binding signal,VAX1 [5],"6.92 upbm affinity estimate (log intensity, higher = more binding, comparable within an allelic series)"
same,binding signal,VAX1 [6],"7 upbm affinity estimate (log intensity, higher = more binding, comparable within an allelic series)"
same,binding signal,VAX1 [7],"6.86 upbm affinity estimate (log intensity, higher = more binding, comparable within an allelic series)"
CCCGCGGG,binding signal,HOXB4 [1],"8.38 upbm affinity estimate (log intensity, higher = more binding, comparable within an allelic series)"
same,binding signal,PRRX1 [8],"9.46 upbm affinity estimate (log intensity, higher = more binding, comparable within an allelic series)"
same,binding signal,HOXA2 [9],"7.19 upbm affinity estimate (log intensity, higher = more binding, comparable within an allelic series)"
same,binding signal,HOXB4 [3],"7.82 upbm affinity estimate (log intensity, higher = more binding, comparable within an allelic series)"
same,binding signal,HOXA2 [10],"10.4 upbm affinity estimate (log intensity, higher = more binding, comparable within an allelic series)"
same,binding signal,HOXA2 [11],"10.4 upbm affinity estimate (log intensity, higher = more binding, comparable within an allelic series)"
same,binding signal,PRRX1 [12],"9.2 upbm affinity estimate (log intensity, higher = more binding, comparable within an allelic series)"
same,binding signal,HOXA2 [13],"7.26 upbm affinity estimate (log intensity, higher = more binding, comparable within an allelic series)"
AGGTCCAC,binding signal,HOXB4 [1],"7.8 upbm affinity estimate (log intensity, higher = more binding, comparable within an allelic series)"
same,binding signal,HOXB4 [3],"7.65 upbm affinity estimate (log intensity, higher = more binding, comparable within an allelic series)"
GAGCCGGC,binding signal,HOXB4 [1],"7.56 upbm affinity estimate (log intensity, higher = more binding, comparable within an allelic series)"
same,binding signal,HOXC10 [2],"10 upbm affinity estimate (log intensity, higher = more binding, comparable within an allelic series)"
same,binding signal,HOXB4 [3],"7.62 upbm affinity estimate (log intensity, higher = more binding, comparable within an allelic series)"
same,binding signal,NKX2-6,"9.46 upbm affinity estimate (log intensity, higher = more binding, comparable within an allelic series)"
same,binding signal,MSX2 [14],"9.47 upbm affinity estimate (log intensity, higher = more binding, comparable within an allelic series)"
same,binding signal,ALX3 [15],"7.82 upbm affinity estimate (log intensity, higher = more binding, comparable within an allelic series)"
same,binding signal,HOXC10 [4],"9.91 upbm affinity estimate (log intensity, higher = more binding, comparable within an allelic series)"
same,binding signal,MSX2 [16],"9.45 upbm affinity estimate (log intensity, higher = more binding, comparable within an allelic series)"
same,binding signal,ALX3 [17],"7.87 upbm affinity estimate (log intensity, higher = more binding, comparable within an allelic series)"
same,binding signal,ALX3 [18],"7.74 upbm affinity estimate (log intensity, higher = more binding, comparable within an allelic series)"
same,binding signal,ALX3 [19],"7.7 upbm affinity estimate (log intensity, higher = more binding, comparable within an allelic series)"
same,binding signal,MSX2 [20],"9.45 upbm affinity estimate (log intensity, higher = more binding, comparable within an allelic series)"
same,binding signal,ALX3 [21],"7.79 upbm affinity estimate (log intensity, higher = more binding, comparable within an allelic series)"
GCTGCGCC,binding signal,HOXB4 [1],"7.58 upbm affinity estimate (log intensity, higher = more binding, comparable within an allelic series)"
same,binding signal,ALX4 [22],"8.05 upbm affinity estimate (log intensity, higher = more binding, comparable within an allelic series)"
same,binding signal,ALX4 [23],"8.03 upbm affinity estimate (log intensity, higher = more binding, comparable within an allelic series)"
same,binding signal,HOXB4 [3],"7.62 upbm affinity estimate (log intensity, higher = more binding, comparable within an allelic series)"
same,binding signal,ALX3 [15],"7.68 upbm affinity estimate (log intensity, higher = more binding, comparable within an allelic series)"
same,binding signal,ALX3 [17],"7.52 upbm affinity estimate (log intensity, higher = more binding, comparable within an allelic series)"
same,binding signal,PROP1 [24],"6.8 upbm affinity estimate (log intensity, higher = more binding, comparable within an allelic series)"
same,binding signal,PROP1 [25],"6.45 upbm affinity estimate (log intensity, higher = more binding, comparable within an allelic series)"
same,binding signal,ALX3 [18],"7.66 upbm affinity estimate (log intensity, higher = more binding, comparable within an allelic series)"
same,binding signal,ALX3 [19],"7.62 upbm affinity estimate (log intensity, higher = more binding, comparable within an allelic series)"
same,binding signal,PROP1 [26],"6.48 upbm affinity estimate (log intensity, higher = more binding, comparable within an allelic series)"
same,binding signal,ALX3 [21],"7.7 upbm affinity estimate (log intensity, higher = more binding, comparable within an allelic series)"
CCAACGGA,binding signal,HOXB4 [1],"7.78 upbm affinity estimate (log intensity, higher = more binding, comparable within an allelic series)"
same,binding signal,PRRX1 [8],"9.38 upbm affinity estimate (log intensity, higher = more binding, comparable within an allelic series)"
same,binding signal,HOXB4 [3],"7.67 upbm affinity estimate (log intensity, higher = more binding, comparable within an allelic series)"
same,binding signal,PROP1 [24],"6.62 upbm affinity estimate (log intensity, higher = more binding, comparable within an allelic series)"
same,binding signal,PROP1 [25],"6.69 upbm affinity estimate (log intensity, higher = more binding, comparable within an allelic series)"
same,binding signal,PROP1 [26],"6.66 upbm affinity estimate (log intensity, higher = more binding, comparable within an allelic series)"
same,binding signal,PRRX1 [12],"9.16 upbm affinity estimate (log intensity, higher = more binding, comparable within an allelic series)"
ACGTAGCA,binding signal,HOXB4 [1],"7.63 upbm affinity estimate (log intensity, higher = more binding, comparable within an allelic series)"
same,binding signal,HOXB4 [3],"7.7 upbm affinity estimate (log intensity, higher = more binding, comparable within an allelic series)"
